# HP1b chromo inh – HTS for Inhibitors of HP1-beta Chromodomain Interactions with Methylated Histone Tails; AID 540317, 2011; Potency, µM (titrated, usually from 114 µM), without a hit: top-dose activity change, negative = inhibition, actives largely listed as inhibitors; AlphaScreen HP1-beta / biotin-H3K9me3 peptide binding; 390,000 compounds, 0.56% hits; also: potency is read from the fitted curve at half-maximal effect; nearly all actives have a fitted effect of over 70% in size
#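 AlphaScreen: HP1-beta (50 nM) preformed 30 min with biotin-H3(1-18)K9me3 peptide (50 nM) in PBS pH 7.4, 0.01% Tween-20. Compound added for 30 min at RT, then streptavidin donor/nickel chelate acceptor beads (10 ug/mL) for 30 min.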
# BAZ2B inh – qHTS Assay for Inhibitors of BAZ2B; Potency, µM (top dose mostly 114 µM), for the others: at the top dose activity change, negative = inhibition, actives largely listed as inhibitors; AlphaScreen BAZ2B-H3K14Ac peptide displacement; AID 504333, 2011; 360,000 compounds, 4.4% hits; also: potency is read from the fitted curve at half-maximal effect; % is scaled to controls: 0 for no effect and ±100 for the full control effect; nearly all actives have a fitted effect of over 60% in size
# Target sequence (Q9UIF8 whole entry, looked up): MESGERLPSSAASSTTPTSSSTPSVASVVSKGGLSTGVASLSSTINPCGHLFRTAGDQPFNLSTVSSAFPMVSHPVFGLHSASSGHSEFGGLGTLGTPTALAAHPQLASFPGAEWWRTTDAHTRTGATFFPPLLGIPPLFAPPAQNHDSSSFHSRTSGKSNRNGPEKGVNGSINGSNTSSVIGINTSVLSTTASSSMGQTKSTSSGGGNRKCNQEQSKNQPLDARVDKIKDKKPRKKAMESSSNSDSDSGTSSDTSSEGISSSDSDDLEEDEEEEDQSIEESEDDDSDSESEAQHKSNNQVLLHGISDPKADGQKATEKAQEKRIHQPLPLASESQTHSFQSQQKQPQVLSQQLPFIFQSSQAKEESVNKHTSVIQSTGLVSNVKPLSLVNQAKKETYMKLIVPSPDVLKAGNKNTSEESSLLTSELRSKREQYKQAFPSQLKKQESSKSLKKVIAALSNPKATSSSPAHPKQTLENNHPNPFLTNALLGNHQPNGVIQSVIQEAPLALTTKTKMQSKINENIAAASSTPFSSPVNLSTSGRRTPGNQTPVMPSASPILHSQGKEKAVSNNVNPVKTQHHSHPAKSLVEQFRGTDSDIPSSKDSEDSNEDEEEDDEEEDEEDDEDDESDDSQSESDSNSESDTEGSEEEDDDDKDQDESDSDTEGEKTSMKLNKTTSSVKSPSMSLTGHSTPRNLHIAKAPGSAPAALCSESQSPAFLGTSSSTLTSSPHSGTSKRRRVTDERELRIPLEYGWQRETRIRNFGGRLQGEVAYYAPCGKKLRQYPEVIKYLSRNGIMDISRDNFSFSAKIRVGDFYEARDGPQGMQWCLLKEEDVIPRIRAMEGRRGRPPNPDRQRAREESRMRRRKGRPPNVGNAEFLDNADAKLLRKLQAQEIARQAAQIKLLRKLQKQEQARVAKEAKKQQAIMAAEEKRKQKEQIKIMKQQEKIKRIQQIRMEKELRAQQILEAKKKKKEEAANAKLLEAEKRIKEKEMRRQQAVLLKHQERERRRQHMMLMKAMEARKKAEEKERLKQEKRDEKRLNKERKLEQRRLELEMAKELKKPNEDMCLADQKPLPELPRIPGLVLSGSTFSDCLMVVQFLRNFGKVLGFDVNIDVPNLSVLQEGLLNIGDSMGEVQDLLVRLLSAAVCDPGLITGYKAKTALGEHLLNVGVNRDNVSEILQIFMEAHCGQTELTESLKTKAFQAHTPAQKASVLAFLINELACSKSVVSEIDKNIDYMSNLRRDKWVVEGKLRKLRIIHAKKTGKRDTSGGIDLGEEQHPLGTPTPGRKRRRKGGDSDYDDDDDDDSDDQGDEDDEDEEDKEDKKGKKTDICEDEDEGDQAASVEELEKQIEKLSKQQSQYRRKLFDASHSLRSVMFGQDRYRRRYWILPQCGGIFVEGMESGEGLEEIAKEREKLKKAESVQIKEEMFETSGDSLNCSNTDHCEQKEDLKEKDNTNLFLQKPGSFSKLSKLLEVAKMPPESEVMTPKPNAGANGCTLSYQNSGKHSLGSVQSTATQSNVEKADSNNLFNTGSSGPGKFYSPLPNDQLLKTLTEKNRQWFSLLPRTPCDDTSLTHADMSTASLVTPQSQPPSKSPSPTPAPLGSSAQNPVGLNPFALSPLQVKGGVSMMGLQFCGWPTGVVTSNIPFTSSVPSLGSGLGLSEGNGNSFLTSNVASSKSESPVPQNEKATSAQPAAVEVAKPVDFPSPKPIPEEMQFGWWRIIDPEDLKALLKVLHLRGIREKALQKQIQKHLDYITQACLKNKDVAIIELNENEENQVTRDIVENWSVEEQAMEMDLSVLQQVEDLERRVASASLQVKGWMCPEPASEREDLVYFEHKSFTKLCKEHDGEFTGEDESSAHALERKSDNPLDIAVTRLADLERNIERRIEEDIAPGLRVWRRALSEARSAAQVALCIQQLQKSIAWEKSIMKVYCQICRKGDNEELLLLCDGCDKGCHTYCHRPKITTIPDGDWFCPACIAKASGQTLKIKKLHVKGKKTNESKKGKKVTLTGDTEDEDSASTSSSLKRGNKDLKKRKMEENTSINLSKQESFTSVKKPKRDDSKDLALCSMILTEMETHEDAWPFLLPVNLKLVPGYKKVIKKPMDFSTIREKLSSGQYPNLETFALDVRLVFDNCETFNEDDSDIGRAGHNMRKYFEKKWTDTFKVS
#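 Multi-concentration screen (max 110 uM) measuring displacement of acetylated histone H3 peptide from BAZ2B by AlphaScreen, using 50 nM protein, 50 nM peptide and 10 ug/mL streptavidin donor plus Ni-chelate acceptor beads.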
# KDM4E inh – qHTS Assay for Inhibitors of Human Jumonji Domain Containing 2E (JMJD2E); Potency, µM (series often up to 57.1 µM), inactives show at the highest dose activity change, negative = inhibition, most hits filed as inhibitors; 230,000 compounds, 1.6% hits; JMJD2E catalytic domain, FDH-coupled NADH fluorescence (FDH is formaldehyde dehydrogenase); active = well fitted inhibition curve with a large enough effect, not every such curve was filed as active; inconclusive = small, poorly fitted or top-dose-only effect, or another doubt; inactive = no such curve, though single readings can be large or run the other way;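 also: potency is read from the fitted curve at half-maximal effect; 0% = wells with enzyme and -100% = buffer wells without enzyme; nearly all actives have a fitted effect of over 50% in size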
# JMJD2A Tudor inh – qHTS Assay for Inhibitors of JMJD2A-Tudor Domain | AlphaScreen JMJD2A-Tudor / H3K4me3 peptide binding | Potency, µM (highest dose often 114 µM), for inactives: at the highest dose activity change, negative = inhibition, most hits filed as inhibitors | 390,000 compounds, 4.4% hits | AID 504339, 2011; also: potency is read from the fitted curve at half-maximal effect; % is scaled to controls: 0 for no effect and ±100 for the full control effect; nearly all actives have a fitted effect of over 50% in size
# PI5P4K alpha inh – qHTS for Inhibitors of phosphatidylinositol 5-phosphate 4-kinase (PI5P4K) | Phosphatidylinositol 5-phosphate 4-kinase type-2 alpha (Homo sapiens), P48426 | AID 652105, 2013 | 330,000 compounds, 1.2% hits | PI5P4Kalpha enzyme, ADP-Glo luminescence, 60 min; active compounds read low | max response, %; active = max response of -50% or lower; inconclusive = between -30% and -50%; inactive = -30% or higher; also: value at the top dose of about 77 µM; % is scaled to controls: 0 for no effect and ±100 for the full control effect
#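 ADP-Glo luminescence end-point after a 60 min room-temperature kinase reaction. PI5P4Kalpha and substrate in HEPES pH 7.4 buffer with EGTA, 0.1% CHAPS and 5% DMSO; ATP at 5 microM final.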
# L3MBTL1 block – qHTS Assay for the Inhibitors of L3MBTL1. Lethal(3)malignant brain tumor-like protein 1 (Homo sapiens), Q9Y468. 230,000 compounds, 0.66% hits. AlphaScreen L3MBTL1–H3K9me1 peptide binding. Potency, µM (top dose mostly 57.1 µM), without a hit: at the top dose activity, negative = inhibition, hits mostly inhibitors; also: potency is read from the fitted curve at half-maximal effect; % is scaled to controls: 0 for no effect and ±100 for the full control effect; nearly all actives have a fitted effect of over 60% in size
#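 L3MBTL1 50 nM + b-AHA-H3(1-15)K9me1 75 nM, 30 min RT; compound added, 30 min RT; streptavidin donor/Ni-chelate acceptor beads 10 ug/mL each final, 30 min RT dark; AlphaScreen read.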
# Active calls of the source: *; ? = inconclusive; . = not tested or not shown; ! = repeats disagree; [ ] = another dose, or the depositor's remark. Hits are enriched below; roughly 5.7% of the tested compounds scored in any of these assays. Unless noted, calls follow the shape of the dose curve; as a rule, active = well fitted inhibition curve with a large enough effect; inconclusive = small, poorly fitted or top-dose-only effect; inactive = no such curve, though single readings can be large or run the other way.
SMILES,HP1b chromo inh,BAZ2B inh,KDM4E inh,JMJD2A Tudor inh,PI5P4K alpha inh,L3MBTL1 block
CCn1c(SCC(=O)Nc2cccc(NC(C)=O)c2)nnc1-c1ccco1,15%,5%,.,-12%,-11,.
CC(C)c1nn2c(=O)cc(COC(=O)c3ccccc3NC(=O)c3cccc(Cl)c3)nc2s1,27%,-2%,.,5%,.,.
O=[N+]([O-])c1cc(CN2CCCC2)ccc1Sc1ccc(Cl)cc1,40µM*,40µM*,-4%,35µM*,15,?
CCN1CCN(Cc2ccc(NC(=O)c3cc(NC(=O)c4ccc5n[nH]nc5c4)cc(OC)c3)cc2C(F)(F)F)CC1,39%,-26%,-8%,-28%,-2,.
CC(=O)NC1=NC(=O)/C(=C/c2cc(C)n(-c3cccc(C(=O)O)c3)c2C)S1,?,16µM*,?,?,?,.
COc1ccc(S(=O)(=O)/N=C2/C=CC(=O)C(C)=C2C)cc1,?,-8%,-12%,-35%,-17,-3%
CC1(C)C(/C=C/C=C/C=C/C=C2\N(CCCCS(=O)(=O)O)c3ccc4ccccc4c3C2(C)C)=[N+](CCCCS(=O)(=O)[O-])c2ccc3ccccc3c21,?,.,.,6.3µM*,-90*,.
O=C(N/N=C/c1ccncc1)c1cc2c(ccc3ccccc32)o1,37%,-2%,?,-22%,-2,15%
O=[N+]([O-])c1ccccc1/C=C/C=N/n1c(-c2ccc(Cl)cc2)n[nH]c1=S,-19%,?,8%,?,-17,-7%
CC(=O)Nc1ccc(NC(=O)c2cccc3ccccc23)cc1,32%,-14%,.,?,2,-5%
Cc1ccc(/C=C2\C(=O)Nc3ccccc32)o1,45µM*,40µM*,2%,45µM*,?,-4%
CCc1cccc(C)c1N=Cc1c(O)c2ccccc2oc1=O,69%,7%,.,13%,7,1%
O=C(O)c1ccc(N/N=C/c2ccc(-c3ccc(Cl)cc3Cl)o2)cc1,14%,?,?,-7%,1,-9%
O=C(O)C(S)C(S)C(=O)O (stereo unspecified),?,.,.,50µM*,-55*,.
CSc1ncc(Cl)c(C(=O)N(C)c2ccccc2)n1,45%,-17%,.,2%,.,.
N#C/C(=N\Nc1cccc([N+](=O)[O-])c1)C(=O)c1ccc(Br)cc1,?,40µM*,-3%,40µM*,-13,-1%
CCn1cnc2sc(C(=O)N(Cc3ccc(N(C)C)cc3)Cc3ccco3)c(C)c2c1=O,35µM*,45µM*,-6%,50µM*,-4,?
CCC1(c2ccc(F)cc2)NC(=O)N(CC(=O)Nc2ccc(N3CCCCC3)cc2)C1=O (stereo unspecified),-48%,45µM*,.,45µM*,-5,-18%
Cc1cc(Cl)c(OCCOCCN2CCN(C)CC2)c(Br)c1,?,50µM*,.,7.9µM*,-3,-3%
NC(=O)C1CCN(c2oc(-c3cccs3)nc2S(=O)(=O)c2ccc(Cl)cc2)CC1,-10%,.,.,?,3,1%
COc1ccc(-n2sc3c(c2=S)-c2cc(OC)ccc2NC3(C)C)cc1,10µM*,11µM*,-9%,3.2µM*,17,32µM*
Cc1cc(C)cc(-n2ncc3c2CCCC3NC(=O)CCN2CCCC2=O)c1 (stereo unspecified),33%,2%,.,4%,-3,.
Cc1ccc2occ(CN3CCN(c4ccccc4)CC3)c(=O)c2c1,-9%,-30%,-3%,?,.,-6%
CN(C)c1ccc(Nc2ncnc3ccc(Br)cc23)cc1,?,45µM*,.,45µM*,-19,-27%
COc1ccc2c(c1)C(=O)C(=O)N2,31%,?,-5%,-2%[57.1 µM],-11,-11%
SMILES,HP1b chromo inh,BAZ2B inh,KDM4E inh,JMJD2A Tudor inh,PI5P4K alpha inh,L3MBTL1 block
O=S(=O)(Cc1ccccc1)N1CCC(N2CCN(c3ccccc3)CC2)CC1,0%,3%,5%,-21%,.,10%
CCC(=O)N1CCc2cc(S(=O)(=O)CCC(=O)N3CCN(c4ccccc4Cl)CC3)ccc21,7%,.,.,-7%,.,.
Cc1c(C)[n+](=O)c2c(n1[O-])C(Br)CCC2Br (stereo unspecified),31%,79µM*,-22%,79µM*,4,-4%
C#CCSc1nsc(SCC#C)c1C#N,?,-39%,4%,56µM*,.,-11%
NC(=O)C(=CNc1nc(-c2ccc(Cl)c(Cl)c2)cs1)C(N)=O,.,45µM*,7.9µM*,.,.,-44%
O=C1C(Nc2ccccc2)=C(NS(=O)(=O)c2ccccc2)C(=O)c2ccccc21,2%,-13%,9%,-5%,-2,-14%
COc1cccc(N2CCN(C(=O)CN3CCSc4ccccc43)CC2)c1,1%[57 µM],?,.,?,.,.
Cc1ccc(Oc2c(C(F)(F)F)oc3c(CN4CCC(C)CC4)c(O)ccc3c2=O)cc1,22%,5%,.,-12%,.,.
O=C1/C(=C/c2cccnc2)Oc2cc(OS(=O)(=O)c3ccc(F)cc3)ccc21,-8%,-29%,?,40µM*,.,.
CC(C)N(C(=O)CSc1nnc(CN2CCCCCC2=O)n1-c1ccccn1)C(C)C,?,-27%,5%,89µM*,.,.
Cc1cc([N+](=O)[O-])nn1CC(=O)N/N=C/c1ccc(O)cc1O,50%,89µM*,13µM*,?,-6,.
CCn1cc(C(=O)N2CCN(c3ccc(C)cc3)C(C)C2)c(=O)c2cc(S(=O)(=O)N3CCCC3)ccc21 (stereo unspecified),10%,.,.,-29%,.,.
Cc1ccccc1NC(=S)NCc1ccc2[nH]c3c(c2c1)CCCC3,?,40µM*,-8%,40µM*,0,?
O=C(O)Cn1ncc2ccccc2c1=O,57%,-15%,-8%,2%,0,-14%
Cc1ccccc1C(OCC(O)CN1CCC(C(N)=O)CC1)c1ccccc1 (stereo unspecified),-1%,-11%,.,-11%,10,.
CCN1CCN(c2ncc3c(n2)CCN(Cc2ccc(Br)s2)C3)CC1,38%,-30%,.,-22%,.,.
Cc1ccc(NC(=O)Cn2sc3nc(C)cc(C)c3c2=O)c(Cl)c1,?,45µM*,?,1.6µM*,-72*,-1%

# High-throughput results: PubChem, National Center for Advancing Translational Sciences (NCATS)
